Data on 21 compounds can be found in PubChem BioAssay AID504904 (The Scripps Research Institute Molecular Screening Center, 2011).

The structures appear in SMILES notation. The list shows a part of the results. Activity calls are given as the source filed them. Cut-off read from the data, not from the text of the source: active = activation above about 18%; inactive = the rest.

Mu-type opioid receptor (Homo sapiens) + Delta-type opioid receptor (Homo sapiens), sequence (P35372 whole entry, looked up): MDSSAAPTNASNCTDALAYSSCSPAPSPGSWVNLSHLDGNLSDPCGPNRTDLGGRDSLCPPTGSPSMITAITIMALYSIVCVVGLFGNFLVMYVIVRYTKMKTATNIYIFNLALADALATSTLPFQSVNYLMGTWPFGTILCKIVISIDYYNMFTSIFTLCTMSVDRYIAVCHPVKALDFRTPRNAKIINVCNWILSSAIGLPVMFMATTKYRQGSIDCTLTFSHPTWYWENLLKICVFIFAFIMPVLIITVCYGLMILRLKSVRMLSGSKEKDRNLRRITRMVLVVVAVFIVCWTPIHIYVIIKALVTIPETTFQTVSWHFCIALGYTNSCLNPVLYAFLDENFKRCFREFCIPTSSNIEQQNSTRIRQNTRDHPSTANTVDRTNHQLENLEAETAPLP
Mu-type opioid receptor (Homo sapiens) + Delta-type opioid receptor (Homo sapiens), sequence (P41143 whole entry, looked up): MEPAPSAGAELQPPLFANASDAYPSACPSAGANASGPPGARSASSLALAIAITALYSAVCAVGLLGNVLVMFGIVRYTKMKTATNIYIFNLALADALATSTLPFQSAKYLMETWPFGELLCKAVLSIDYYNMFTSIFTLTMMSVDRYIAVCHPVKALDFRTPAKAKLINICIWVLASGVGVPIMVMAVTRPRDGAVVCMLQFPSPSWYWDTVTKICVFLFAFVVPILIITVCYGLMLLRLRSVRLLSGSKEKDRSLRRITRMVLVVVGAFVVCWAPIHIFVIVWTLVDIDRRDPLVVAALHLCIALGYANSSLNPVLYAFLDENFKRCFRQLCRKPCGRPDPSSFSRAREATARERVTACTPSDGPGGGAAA

The test concerns the target Mu-type opioid receptor (Homo sapiens) + Delta-type opioid receptor (Homo sapiens) (UniProt P35372+P41143). The experiment in a line: agonists of MOR-DOR heterodimerization, confirmation, cell-based, luminescence (AID 504904).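 Note: 0% = vehicle-treated cells and 100% = reference agonist.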 As to conditions: cells, luminescence complementation, at 9.3 µM, active compounds read high.
On to `COc1cc(/C=N/NC(=O)Nc2ccccc2)ccc1OCCOc1ccccc1C`, for which the activation is 17.1% (inactive).
Next, `Cc1ccc(CNC(=O)CC(NC(=O)c2ccccc2)c2ccccc2)cc1` (stereo unspecified): -2.24% (inactive).
On to `CCNS(=O)(=O)c1ccc(NC(=O)Nc2cccc(OC)c2)cc1`, for which the activation was 3.23% (inactive).
The figure for `COc1cccc(/C=N/Nc2cc(C)nc(-c3ccccc3O)n2)c1O` is -1.59% (inactive).
Next, `CCCC(=O)NC(C)C(c1cccs1)N1CCN(c2ccccc2)CC1` (stereo unspecified): 36.7% (active); `N#C/C(=C(/O)COC(=O)COc1ccc(Cl)cc1)c1nc2ccccc2[nH]1`: 13.4% (inactive); `COC(=O)c1ccc(C23CC4(C2)[C@H](CN(Cc2cccnc2)[C@@H]4c2ccccc2)C3c2ccc(Cl)nc2)cc1` (stereo partly specified): 17.2% (inactive).
The figure for `CC(c1cccnc1)N(CCN(C)C)C(=O)Nc1ccc(Cl)c(Cl)c1` (stereo unspecified) is -0.05% (inactive); for `Cc1ccc(O)c(NC(=S)NC(=O)COc2ccc(Br)cc2)c1` it is 2.92% (inactive).
Take `CCC(C(=O)OCC(=O)Nc1ccc(C(=O)Nc2ccc(OC)cc2)cc1)c1ccccc1` (stereo unspecified): the activation is 4.73% (inactive).
Next, `CN(CC(=O)Nc1ccc(Cl)cc1)C(=O)c1ccc(COc2ccccc2)cc1`: 0.49% (inactive); `O=C(NCc1cn2ccsc2n1)Nc1ccc(Cl)cc1`: 7.03% (inactive); `CN(C)CCCN(C(=O)c1ccc(S(=O)(=O)N2CCCc3ccccc32)cc1)c1nc2ccc(F)cc2s1`: 8.38% (inactive).
Next, `C=C(C)COc1ccc(-c2n[nH]c(C)c2-c2ccccc2)c(O)c1`: 13.3% (inactive).
`CCc1ccc(C(CNc2nc(C(F)(F)F)nc3ccccc23)N(C)C)cc1` (stereo unspecified): the activation is 42.4% (active).
Take `Cc1ccc(S(=O)(=O)N(CC(=O)Nc2cccnc2)c2ccc(Br)cc2)cc1`: the activation was 20.6% (active).
Next, `CCOC(=O)c1c(C)[nH]c2c1-c1ccccc1C(=O)C2=O`: 18.7% (active).
Regarding `CN(C)C(CNC(=O)c1cc2ccccc2o1)c1ccccc1` (stereo unspecified), the activation is 1.4% (inactive).
As to `CN1CCN(c2ccc([N+](=O)[O-])c(Sc3nc4ccccc4[nH]3)c2)CC1`, the activation is 1.22% (inactive).
The figure for `O=C(Nc1ccc(OC(F)(F)F)cc1)c1ccc2c(c1)no[n+]2[O-]` is 13.3% (inactive); for `CN(C)C(CNC(=O)Cc1ccc([N+](=O)[O-])cc1)c1ccccc1` (stereo unspecified) it is 164% (active).
